Data reported in PubChem BioAssay (NCI).
About 79,000 compounds went through this panel and 15% of them were active in at least one assay; those are over-represented in the sample as a whole. Values without a mark were called inactive. Calls of active or inactive are those of the source. No stated cut-off is given here; in the data, active means growth inhibition above about 70%; inactive means the rest.

How the values were obtained:
[1] = NCI Yeast Anticancer Drug Screen. Data for the rad50 strain (AID 155);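 further: 0% = growth of vehicle-only cultures of the same strain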; conditions: S. cerevisiae rad50 strain growth inhibition, stronger effect = higher value
Summary of the method: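 A DNA repair-deficient yeast mutant serves as the test organism; compound-induced growth inhibition is calculated against vehicle-treated cells.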

[2] = NCI Yeast Anticancer Drug Screen. Data for the mec2-1 strain (AID 157); conditions: S. cerevisiae mec2-1 strain, stronger effect = higher value
Summary of the method: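 mec2-1 yeast strain, carrying an alteration in DNA damage repair or cell cycle control, was exposed to compounds; growth inhibition was measured relative to vehicle-treated controls.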

[3] = NCI Yeast Anticancer Drug Screen. Data for the sgs1 mgt1 strain (AID 161);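 further: 0% = growth of cultures given vehicle only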; conditions: S. cerevisiae sgs1 mgt1 strain, stronger effect = higher value
Summary of the method: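 Growth of a repair-deficient yeast mutant was monitored after compound treatment and expressed as inhibition relative to vehicle-treated cultures.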

[4] = NCI Yeast Anticancer Drug Screen. Data for the cln2 rad14 strain (AID 165);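 further: 0% = growth equal to vehicle treated cultures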; conditions: S. cerevisiae cln2 rad14 strain, stronger effect = higher value
Summary of the method: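 Yeast carrying cln2 and rad14 alterations (cell cycle control and DNA damage repair) were exposed to compounds. Growth inhibition was measured against vehicle-treated controls.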

[5] = NCI Yeast Anticancer Drug Screen. Data for the bub3 strain (AID 167); conditions: S. cerevisiae bub3 mutant strain, stronger effect = higher value
Summary of the method: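 Inhibition values come from growth of compound-treated mutant yeast normalised to vehicle-treated controls.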

[6] = NCI Yeast Anticancer Drug Screen. Data for the mlh1 rad18 strain (AID 175); conditions: S. cerevisiae mlh1 rad18 strain growth inhibition, stronger effect = higher value
Summary of the method: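 Growth inhibition of the yeast strain was measured after compound exposure and expressed relative to vehicle-treated controls. The strain carries defined defects in DNA damage repair.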

[7] = at 5.0 µM (retest, dose inferred, filed as 0.5)
[8] = at 50.0 µM (retest, dose inferred, filed as 5.0)

SMILES	growth inhibition [1, 7]	growth inhibition [1, 8]	growth inhibition ([1]; at 50.0 µM)	growth inhibition [2, 7]	growth inhibition [2, 8]	growth inhibition ([2]; at 50.0 µM)	growth inhibition [3, 7]	growth inhibition [3, 8]	growth inhibition ([3]; at 50.0 µM)	growth inhibition [4, 7]	growth inhibition [4, 8]	growth inhibition ([4]; at 50.0 µM)	growth inhibition [5, 7]	growth inhibition [5, 8]	growth inhibition ([5]; at 50.0 µM)	growth inhibition [6, 7]	growth inhibition [6, 8]	growth inhibition ([6]; at 50.0 µM)
O=C1c2cc([N+](=O)[O-])ccc2-c2cc([N+](=O)[O-])ccc21	44%	32%	91.2% (active)	39%	39%	92.8% (active)	73% (active)	97% (active)	93.3% (active)	46%	99% (active)	68%	80% (active)	97% (active)	91.2% (active)	21%	34%	74.5% (active)
CC(C)(C)NC(=S)N/N=C/c1cc(Cl)cc(Cl)c1O	65%	72% (active)	77.1% (active)	64%	84% (active)	90% (active)	97% (active)	99% (active)	90.4% (active)	88% (active)	93% (active)	82.7% (active)	97% (active)	98% (active)	84.7% (active)	74% (active)	87% (active)	80.7% (active)
CC(O)C1CCCC[N+]1(C)C (stereo not given)	1%	-3%	0.05%	5%	8%	-6.9%	-1%	-36%	51.5%	-5%	-6%	-7.6%	-11%	-8%	9.45%	-17%	-3%	-18.6%
O=C1OCCCOC(=O)c2cc(ccc2O)OCC#CC#CCOc2ccc(O)c1c2	2%	-6%	12.6%	-4%	19%	8.75%	-1%	-3%	16.1%	4%	-4%	38.6%	2%	-6%	86.2% (active)	0%	-4%	29.7%
CCN(CC)CCCC(C)Nc1cc(O)c2c(c1O)C(=O)c1ccccc1C2=O (stereo not given)	96% (active)	98% (active)	98.8% (active)	95% (active)	99% (active)	98.5% (active)	98% (active)	99% (active)	98.8% (active)	53%	98% (active)	97.2% (active)	95% (active)	98% (active)	97.8% (active)	94% (active)	98% (active)	98.8% (active)
OCc1ccc2c(c1)CC1(C2)Cc2cc3c(cc2C1O)CCC3 (stereo not given)	20%	41%	48.6%	18%	36%	42.4%	3%	22%	51.8%	5%	51%	47.4%	21%	59%	33.2%	20%	57%	71% (active)
Cc1c(C(=O)N(CCO)CCO)[n+](=O)c2ccccc2n1[O-]	5%	3%	28.9%	13%	7%	-5.35%	38%	18%	14.7%	1%	2%	39%	3%	26%	-5.1%	31%	13%	65.7%
CC(=O)Oc1ccc(C)cc1C(C)(C)C	-1%	0%	57.6%	1%	-4%	54.8%	-2%	-2%	59.1%	1%	-1%	28.7%	0%	-7%	59.3%	-1%	0%	74.2% (active)
N#Cc1cc2c(cc1Cl)Sc1nccn1S2(=O)=O	5%	36%	28.4%	6%	52%	34.7%	19%	63%	43.7%	-1%	17%	39.2%	10%	90% (active)	76.7% (active)	2%	62%	64%
NC(=S)Nc1c(Br)cc(Br)cc1Br	-1%	91% (active)	62.5%	1%	90% (active)	33.5%	-1%	84% (active)	34.8%	3%	88% (active)	23.1%	-6%	80% (active)	74% (active)	2%	88% (active)	47%
CCC(CO)Nc1nc2cc(Cl)ccc2c2ccc(Cl)cc12 (stereo not given)	19%	98% (active)	93.6% (active)	2%	99% (active)	94.8% (active)	24%	97% (active)	95.6% (active)	-4%	97% (active)	89.8% (active)	11%	97% (active)	95.5% (active)	20%	96% (active)	94% (active)
COc1ccc(C2CC(=O)CC(=O)C2)cc1	-6%	-23%	65.2%	5%	-8%	10.1%	-7%	2%	32.5%	-64%	-20%	-3.35%	-25%	-15%	16%	-12%	0%	55.5%
c1cnc2c(Oc3nc(Oc4cccc5cccnc45)nc(Oc4cccc5cccnc45)n3)cccc2c1	1%	91% (active)	94% (active)	30%	90% (active)	89.9% (active)	18%	76% (active)	94.1% (active)	5%	54%	84.2% (active)	-2%	92% (active)	94% (active)	30%	94% (active)	91.2% (active)
CCCCCC(C)NCCOC(=O)c1ccccc1 (stereo not given)	3%	78% (active)	50.8%	-13%	82% (active)	-10.7%	-8%	79% (active)	59.4%	0%	26%	67.2%	3%	84% (active)	75.5% (active)	18%	89% (active)	40.5%
O=C(CC(=O)c1ccncc1)c1ccccc1	7%	96% (active)	97.2% (active)	7%	90% (active)	94.7% (active)	1%	93% (active)	97% (active)	-16%	96% (active)	93.8% (active)	-1%	98% (active)	97.6% (active)	0%	99% (active)	98% (active)
CC1=CC(O)(c2ccc(-c3ccccc3Cl)cc2)OC1=O (stereo not given)	-8%	90% (active)	90.2% (active)	0%	96% (active)	94.8% (active)	-1%	88% (active)	92.1% (active)	-19%	87% (active)	90.9% (active)	-11%	95% (active)	89.3% (active)	-9%	94% (active)	96.3% (active)
CC1=Nc2ccccc2C1C(Cc1ccccc1N)c1c(C)[nH]c2ccccc12 (stereo not given)	15%	97% (active)	95.6% (active)	16%	95% (active)	95.4% (active)	11%	90% (active)	88.8% (active)	15%	98% (active)	94.5% (active)	7%	95% (active)	89.6% (active)	11%	96% (active)	97% (active)
CCN1CCC(O)(/C=C/c2ccccc2)C(C(=O)/C=C/c2ccccc2)C1 (stereo not given)	11%	89% (active)	97.7% (active)	6%	80% (active)	98.2% (active)	13%	82% (active)	97.8% (active)	13%	74% (active)	85.1% (active)	8%	94% (active)	98.9% (active)	19%	93% (active)	96% (active)
CCN(CC)CCNc1c(O)cc(C)c2sc3ccccc3c(=O)c12	18%	95% (active)	98.5% (active)	10%	94% (active)	99% (active)	7%	98% (active)	98.8% (active)	11%	84% (active)	96.8% (active)	3%	84% (active)	97.2% (active)	2%	96% (active)	98.3% (active)
O=[N+]([O-])c1ccc(SCc2ccccc2)c2nonc12	13%	63%	86.8% (active)	12%	99% (active)	89.5% (active)	14%	87% (active)	88% (active)	13%	77% (active)	88.9% (active)	11%	97% (active)	88.7% (active)	22%	81% (active)	86% (active)
